Assay outcomes from PubChem BioAssay.
BCR signal inh = inhibitors of chronic active B-cell receptor signaling. ABC-DLBCL IkBa-CBG/CBR reporter, luminescence ratio, 4 h. Potency, µM (series often up to 46.1 µM), without a hit: top-dose activity change, negative = inhibition, actives largely listed as inhibitors. hit rate 0.05% among 340,000. AID 493014; active = well fitted inhibition curve with a large enough effect in the signal ratio, with a control signal flat, not every such curve was filed as active; inconclusive = small, poorly fitted or top-dose-only effect, or effect the other way, or a change in a side signal; the % refers to the signal ratio;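 note: plate controls were basal doxycycline-induced cells for no effect and cells given 10 µM MG132 for full effect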
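TMD8 ABC-DLBCL cells carrying doxycycline-inducible green luciferase fused to IkappaBalpha plus unfused red luciferase were exposed to compounds (up to 46 uM) for 4 hrs at 37C. Activity came from the overlap-corrected green/red luminescence ratio.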
Mito fusion act = blocks mitochondrial division or promotes mitochondrial fusion. S. cerevisiae fusion-defective mutant growth rescue, CellTiterGlo 48 h. Potency, µM (highest dose often 46.1 µM), for inactives: at the highest dose growth rescue (activation), hits mostly activators. hit rate 0.23% among 320,000; note: % of control where 0% means no effect; nearly all actives have a fitted effect of over 45% in size
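Yeast fusion mutant, YPEG (non-fermentable carbon), compound, 48 h at 37C non-permissive; CellTiterGlo added, 10 min RT, luminescence read. Rescued growth = division inhibition.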
uPA generation = blocks generation of uPA at the cell surface; Potency, µM (highest dose often 38.3 µM), without a hit: top-dose activity change, negative = inhibition, actives largely listed as inhibitors; hit rate 0.31% among 330,000; cell surface uPA generation assay, qHTS; active = well fitted inhibition curve with a large enough effect; inconclusive = small, poorly fitted or top-dose-only effect; inactive = no such curve, though single readings can be large or run the other way; tested in mouse RAW 264.7 cells; note: % is set by controls: 0 for no effect and ±100 for the full control effect; nearly all actives have a fitted effect of over 55% in size
Gal4-VP16 FLuc = counter-screen for ROR gamma inhibitors: Gal4-VP16 reporter. Drosophila S2 Gal4-VP16 UAS-luciferase, luminescence, 20 h. Potency, µM (doses to about 53.6 µM), without a hit: at the top dose activity, negative = inhibition, hits mostly inhibitors. hit rate 3.5% among 310,000. AID 2546;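 note: Gal4-VP16 expression switched on by copper sulfate through the metallothionein promoter; % is set by controls: 0 for no effect and ±100 for the full control effect; nearly all actives have a fitted effect of over 50% in size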
a7 integrin act = activates integrin-mediated alleviation for muscular dystrophy. alpha7betagal myoblasts, beta-gal FDG fluorescence, 48 h. hit rate 0.064% among 350,000. Potency, µM (doses to about 38.3 µM), for the others: at the top dose activation, hits mostly activators;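 note: 100% = response of the positive control SU9516; nearly all actives have a fitted effect of over 60% in size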
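alpha7betagal+/- myoblasts (passage 13, 250/well) treated 48 h at 37C with compounds at 1:260 dilution of DMSO stock. Lysed, then beta-galactosidase activity read as FDG fluorescence (ex 480/em 540) after 30 min, with pre-read for autofluorescence.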
RORgamma inh = blocks mouse ROR gamma transcriptional activity; Potency, µM (titrated, usually from 53.6 µM), without a hit: top-dose activity change, negative = inhibition, most hits filed as inhibitors; P51450; AID 2551; hit rate 5.4% among 310,000; Drosophila S2 Gal4-RORgamma UAS-luciferase reporter, 20 h; note: % is set by controls: 0 for no effect and ±100 for the full control effect; nearly all actives have a fitted effect of over 60% in size
Target sequence (P51450 whole entry, looked up, the tested form may be a part): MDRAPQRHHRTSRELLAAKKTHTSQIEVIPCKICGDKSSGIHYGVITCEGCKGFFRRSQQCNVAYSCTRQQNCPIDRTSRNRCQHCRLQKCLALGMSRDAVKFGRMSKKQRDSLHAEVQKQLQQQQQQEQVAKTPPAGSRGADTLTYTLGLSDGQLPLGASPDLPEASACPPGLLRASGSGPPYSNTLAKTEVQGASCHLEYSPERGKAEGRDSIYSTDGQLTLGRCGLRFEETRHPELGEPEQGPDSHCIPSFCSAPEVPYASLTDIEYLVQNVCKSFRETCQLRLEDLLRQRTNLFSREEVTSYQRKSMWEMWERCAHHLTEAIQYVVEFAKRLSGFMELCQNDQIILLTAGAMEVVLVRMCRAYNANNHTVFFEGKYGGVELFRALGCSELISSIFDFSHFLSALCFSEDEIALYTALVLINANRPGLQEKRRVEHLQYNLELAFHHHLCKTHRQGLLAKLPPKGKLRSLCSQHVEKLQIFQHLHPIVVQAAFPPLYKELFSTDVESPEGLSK
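Drosophila S2 cells stably expressing Gal4-DBD/mouse RORγ fusion under metallothionein promoter plus UAS-luciferase; compound 1 h, then 700 uM CuSO4 induction for 20 h at ambient temperature; inhibition read as reduced luminescence.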
The depositor's hits bear a star; ? = inconclusive; nt = no result shown; [ ] = another dose, or the depositor's remark. Hits are enriched below; roughly 5.5% of the tested compounds scored in any of these assays. Unless noted, calls come from the whole dose curve; as a rule, active = well fitted curve in the direction sought with a large enough effect; inconclusive = small, poorly fitted or top-dose-only effect, or another doubt; inactive = no such curve, though single readings can be large; an effect the other way counts as inactive or inconclusive. Potency is the fitted concentration of half-maximal effect.

SMILES	BCR signal inh	Mito fusion act	uPA generation	Gal4-VP16 FLuc	a7 integrin act	RORgamma inh
COCCC(=O)N1CCC(Oc2ccc(C(=O)NCc3nccn3C)cc2)CC1	-1%	-2%	20%	15%	0%	-26%
Cc1ccc(C)c(OCCCCCn2ccnc2)c1	2%	0%	-2%	-30%	-34%	8.9µM*
N/C(=C\C(=O)c1cc(Cl)ccc1O)C(Cl)(Cl)Cl	?	1%	-16%	?	-53%	4µM*
CC(=O)N1CCN(C(=O)c2ccccc2NS(=O)(=O)c2ccc(F)cc2)CC1	3%	-4%	-6%	nt	-47%	nt
Cc1cccc(N2CN(Cc3ccco3)CNC2=S)c1C	2%	-5%	4%	11µM*	21%	7.1µM*
O=C(NC(=S)Nc1ccc2c(c1)OCCO2)c1ccco1	?	-6%	-6%	?	14%	?
CC1(C)CC(=O)C=C(/C=C/c2ccccc2)C1	?	0%	?	nt	-33%	nt
Cc1cc(C(=O)COC(=O)c2cccnc2Cl)c(C)n1C	-21%	nt	8.9µM*	nt	-9%	nt
CC(C)COc1ccc(-c2cc(C(=O)NN)[nH]n2)cc1	-5%	10%	?	?	5%	13µM*
C=CCn1c(SCN2C(=O)c3ccccc3C2=O)nc2ccc(Cl)cc2c1=O	7%	-2%	-2%	7.9µM*	16%	8.9µM*
CCCCNc1nc(N(C)c2ccccc2)nc(-n2ccnc2)n1	-2%	-1%	0%	?	-21%	10µM*
CCOc1ccc2ccccc2c1C1NC(=O)N(C)C(C)=C1C(=O)OCCOC (stereo unspecified)	5%	16%	0%	-5%	6.3µM*	-14%
CCOC(=O)CNC(=O)O[C@@H]1Cc2cc(OC)ccc2O[C@H]1c1cccc(OC)c1	nt	nt	nt	9%	nt	3%
CCn1c(C)nc2cc(C(=O)OC(C(F)(F)C(F)F)C(F)(F)C(F)F)ccc21	?	-8%	-12%	7.1µM*	-12%	7.1µM*
Cc1cccc(C(=O)NC(=S)Nc2ccc(S(=O)(=O)N(C)c3ccccc3)cc2)c1	0%	1%	-1%	?	-11%	11µM*
CCn1c(C)nc2cc(C(=O)N/N=C/c3cccc(O)c3O)ccc21	-2%	1%	-17%	11µM*	8%	2.2µM*
COc1ccc(-n2c(=O)c3c4c(sc3n(Cc3c(F)cccc3Cl)c2=O)CN(C(C)=O)CC4)cc1OC	2%	nt	nt	nt	nt	nt
CCCNC(=S)Nc1cccc(C(F)(F)F)c1	6%	-3%	5%	?	-15%	10µM*
CCCNC(C)(C)COC(=O)c1ccccc1	1%	2%	14%	-1%[17 µM]	nt	12%[16.9 µM]
COc1ccc(OC)c2cc3ccccc3cc12	nt	nt	0%	nt	3%	nt
O=C(Nc1nccs1)c1cn2ccccc2n1	?	-3%	?	7.1µM*	-13%	2µM*
Oc1ccc(-c2n[nH]c(=S)n2-c2ccc3c(c2)OCCO3)c(O)c1	?	-1%	-14%	11%	6%	?
CC(=O)c1cc(NC(=O)c2ccc(C)cc2)c(=O)oc1C	6%	-7%	-6%	?	6%	?
COc1cc(NC(=S)N2CCN(C(c3ccccc3)c3ccccc3)CC2)cc(OC)c1	?	1%	0%	0%[0.365 µM]	-5%	4.5µM*
CCCCNS(=O)(=O)NC(=O)C1=C(N2CCCC2)COC1=O	0%	1%	16%	nt	3%	nt
SMILES	BCR signal inh	Mito fusion act	uPA generation	Gal4-VP16 FLuc	a7 integrin act	RORgamma inh
CCn1ccnc1CN1CCCC(CO)(Cc2cccc(OC)c2)C1 (stereo unspecified)	1%	7%	5%	10%	-40%	-30%
COc1ccccc1NC(=O)C(C)N1C(=O)c2ccccc2C1=O (stereo unspecified)	1%	-2%	12%	-11%	3%	-33%
O=C(c1ccc(CSc2nc3ccncc3[nH]2)cc1)N1CCN(c2cccc(Cl)c2)CC1	?	8%	?	11µM*	-10%	?
COc1cccc(/C=N/NC(=O)C(=O)NCc2cccnc2)c1O	-14%	-3%	-6%	?	12%	11µM*
NC(=S)N/N=C/c1c(O)c(Br)cc2oc3c(c12)CCCC3	?	-4%	3%	?	8%	7.9µM*
Brc1ccc(-c2csc(N3CCCCC3)n2)cc1	?	12%	nt	nt	nt	nt
Cc1nnc(SCC(=O)N2CC(=O)Nc3ccccc32)n1Cc1ccccc1	5%	-1%	2%	-8%	10%	14%
CN(C(=O)c1ccc(NC(=O)Cc2ccc(NC(=O)C3CCCN(C(=O)CCc4ccccc4)C3)cc2)cc1)C1CCCC1 (stereo unspecified)	nt	nt	?	nt	-34%	nt
CC(C)(C)C(=O)Nc1sc2c(c1C#N)CCC2	4%	-1%	0%	-2%	-11%	3%
O=C1[C@@H]2Cc3c([nH]c4ccccc34)C(c3ccccc3)N2C(=O)CN1C1CCN(Cc2ccccc2)CC1 (stereo partly specified)	-7%	-1%	-17%	?	-60%	2.8µM*
O=C(O)CSc1nnc(-c2ccc(Cl)cc2Cl)n1-c1ccc(Br)cc1	2%	-3%	-1%	nt	-9%	nt
CN(C)c1ccc(-c2cncnc2NCc2cccs2)cc1	nt	nt	nt	-2%	nt	-26%
C=CCn1c(SCC(=O)NCC(c2ccccc2)N(C)C)nnc1C1CCCCC1 (stereo unspecified)	-6%	1%	-3%	nt	21%	nt
COc1ccc(CS(=O)(=O)/C(Cl)=C(/Cl)C(=O)Nc2ccc(OC)nc2)cc1	?	-10%	11%	3.2µM*	-61%	5µM*
Cc1cc(-c2c(C)[nH]n(-c3ccccc3)c2=O)n[nH]1	0%	6%	5%	1µM*	6%	0.4µM*
Cc1ccc(S(=O)(=O)Nc2cccnc2)cc1	-2%	-2%	-4%	-2%	9%	17%
C/C(=N\NC(=O)c1n[nH]c2c1CCC2)c1ccco1	?	-1%	-12%	13µM*	-2%	8.9µM*
CC1=NN(C(=O)c2csc(C)c2)C(O)(C(F)(F)F)C1 (stereo unspecified)	-5%	4%	1%	5.6µM*	2%	3.5µM*
CCOC(=O)c1c(-c2cc(OC)c(OC)c(OC)c2)csc1N	nt	nt	nt	nt	-11%	nt
O=C(/C=C/c1cccc(Cl)c1)c1nc2ccccc2[nH]1	?	-24%	-12%	?	-67%	3.2µM*
CC(C)(C)NC[C@@H](O)COc1ccccc1C1CCCC1	nt	nt	nt	-4%[17 µM]	nt	13%[2.98 µM]
CCCN=Cc1c(CCC)[nH]n(-c2nc3ccccc3s2)c1=O	?	0%	-20%	?	15%	2.8µM*
Cc1cc(Br)ccc1NC(=S)N1CCOCC1	-7%	-1%	-2%	1%	-23%	13µM*
COc1ccc(NC(=O)CN(C)CC(=O)c2[nH]c(C)c(C(C)=O)c2C)cc1	-13%	-5%	14%	nt	-19%	nt
CC(=O)NC1=C(NC2CCS(=O)(=O)C2)C(=O)c2ccccc2C1=O (stereo unspecified)	5%	-1%	?	18µM*	0%	?
